Test results published in the supplement of paper PMC10849652.
Targets with a hit are over-represented here; the source holds about 8,800 in all. About 0.5% of all pairs of compound and target were hits.

Legend:
Assay in all cases: log2 fold change, soluble protein after heating vs DMSO (PISA); higher = thermal stabilisation; K562 lysate, 10 uM; active = over 0.2 and 3.5 SD of the protein, either way, in both replicates (recomputed)
erlotinib = compound: C#Cc1cccc(Nc2ncnc3cc(OCCOC)c(OCCOC)cc23)c1 [erlotinib]
Procedure, shortened: (§1)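 K562 pellets were dounce-homogenised in PBS pH 7.4 with 1 mM MgCl2, and the crude extract at 1 mg/mL protein was treated with 10 μM compound for 30 min. Aliquots were heated for 3 min across 48°C-58°C, pooled, and brought to 0.5% NP-40 at 4°C; soluble protein was the supernatant after 21,000xg for 90 min. Soluble protein was quantified by TMTpro 16plex LC-MS/MS with channel sums equalised, and reported as log2 fold change in thermal stability against DMSO controls, with values from duplicates.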

[1] = compound: C/C(=N\NC(=O)C1=CC(=CC=C1)S(=O)(=O)N2CCOCC2)/C3=C(C=CC(=C3)Cl)O
Procedure, shortened: as §1

[2] = compound: C1=CC(=CC=C1C2=NC3=C(N2)C=C(C=C3)C(=O)N)OC4=CC=C(C=C4)Cl
Procedure, shortened: as §1

[3] = compound: C1=CC2=C(C=CC(=C2)/C=C\3/C(=O)NC(=NCC4=CC=CS4)S3)N=C1
Procedure, shortened: as §1

[4] = compound: C1=CC2=NC=CN=C2C=C1/C=C/3\C(=O)NC(=O)S3
Procedure, shortened: as §1

[5] = compound: C1=CC=C(C=C1)C2=NC(=C(N2)C3=CC=NC=C3)C4=CC(=C(C=C4)Cl)O
Procedure, shortened: as §1

[6] = compound: C1=CC=C2C(=C1)C3=NNC4=CC=CC(=C43)C2=O
Procedure, shortened: as §1

[7] = compound: C1CCN(C1)C(=O)NC2=CC=CC(=C2)NC3=NC=C(C(=N3)NCCC4=CN=CN4)Br
Procedure, shortened: as §1

[8] = compound: C1CN(CCC1(CC2=CC=C(C=C2)Cl)N)C3=NC=NC4=C3C=CN4
Procedure, shortened: as §1

IRAK-1-4 Inhibitor I = compound: C1COCCN1CCN2C3=CC=CC=C3N=C2NC(=O)C4=CC(=CC=C4)[N+](=O)[O-] [IRAK-1-4 Inhibitor I]
Procedure, shortened: as §1

Measured: log2 fold change

RPS4X (UniProt P62701)
inactive: erlotinib -0.016 | [1] 0.014 | [2] -0.012 | [3] -0.012 | [4] -0.018 | [5] -0.002 | [6] -0.005 | [7] 0.017 | [8] 0.004 | IRAK-1-4 Inhibitor I 0.03

RBM23 isoform 2 (UniProt Q86U06)
Chain of UniProt Q86U06 (Q86U06 whole entry, looked up): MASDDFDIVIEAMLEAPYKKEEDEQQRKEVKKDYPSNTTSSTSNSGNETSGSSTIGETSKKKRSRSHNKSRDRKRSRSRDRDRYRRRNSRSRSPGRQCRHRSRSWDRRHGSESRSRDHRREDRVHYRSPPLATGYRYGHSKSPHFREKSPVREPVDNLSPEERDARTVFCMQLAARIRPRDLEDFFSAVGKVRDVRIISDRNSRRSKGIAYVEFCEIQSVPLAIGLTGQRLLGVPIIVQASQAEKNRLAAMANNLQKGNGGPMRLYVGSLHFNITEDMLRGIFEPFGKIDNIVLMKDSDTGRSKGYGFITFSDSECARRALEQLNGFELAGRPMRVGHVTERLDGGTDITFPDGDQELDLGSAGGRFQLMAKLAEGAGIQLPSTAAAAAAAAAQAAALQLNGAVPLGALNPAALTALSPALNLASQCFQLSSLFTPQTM
inactive: erlotinib -0.056 | [1] 0.007 | [2] 0.012 | [3] -0.106 | [4] 0.148 | [5] -0.052 | [6] 0.001 | [7] -0.175 | [8] 0.091 | IRAK-1-4 Inhibitor I -0.004

RANBP6 (UniProt O60518)
inactive: erlotinib 0.045 | [1] -0.043 | [2] -0.003 | [3] -0.034 | [4] 0.061 | [5] 0.027 | [6] 0.021 | [7] 0.044 | [8] -0.019 | IRAK-1-4 Inhibitor I 0.04

RPS18 (UniProt P62269)
inactive: erlotinib -0.021 | [1] -0.088 | [2] -0.007 | [3] -0.006 | [4] -0.004 | [5] -0.012 | [6] -0.007 | [7] 0.005 | [8] 0.004 | IRAK-1-4 Inhibitor I 0.047

RAP1GAP isoform 4 (UniProt P47736)
Chain of UniProt P47736 (P47736 whole entry, looked up): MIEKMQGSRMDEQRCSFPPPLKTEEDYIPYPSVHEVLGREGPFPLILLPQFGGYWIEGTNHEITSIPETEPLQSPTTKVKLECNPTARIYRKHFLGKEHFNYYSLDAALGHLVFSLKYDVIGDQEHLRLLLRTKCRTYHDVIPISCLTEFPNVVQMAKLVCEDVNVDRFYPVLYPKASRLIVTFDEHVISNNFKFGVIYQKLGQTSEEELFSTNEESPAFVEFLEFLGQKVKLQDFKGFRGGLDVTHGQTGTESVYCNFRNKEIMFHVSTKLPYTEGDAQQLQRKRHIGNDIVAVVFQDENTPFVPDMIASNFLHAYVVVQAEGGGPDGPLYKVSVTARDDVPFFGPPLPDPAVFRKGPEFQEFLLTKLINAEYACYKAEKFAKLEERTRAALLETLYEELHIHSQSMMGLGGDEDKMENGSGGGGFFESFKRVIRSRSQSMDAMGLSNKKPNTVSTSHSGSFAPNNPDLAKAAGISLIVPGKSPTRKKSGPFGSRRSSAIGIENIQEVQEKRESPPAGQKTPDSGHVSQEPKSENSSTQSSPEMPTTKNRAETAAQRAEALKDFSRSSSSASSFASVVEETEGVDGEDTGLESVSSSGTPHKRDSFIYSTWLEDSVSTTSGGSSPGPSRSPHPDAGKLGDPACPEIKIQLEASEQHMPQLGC
inactive: erlotinib 0.087 | [1] -0.028 | [2] -0.011 | [3] -0.018 | [4] -0.019 | [5] -0.012 | [6] -0.005 | [7] 0.02 | [8] 0.056 | IRAK-1-4 Inhibitor I 0.041

RAB1B (UniProt Q9H0U4)
Chain of UniProt Q9H0U4 (Q9H0U4 whole entry, looked up): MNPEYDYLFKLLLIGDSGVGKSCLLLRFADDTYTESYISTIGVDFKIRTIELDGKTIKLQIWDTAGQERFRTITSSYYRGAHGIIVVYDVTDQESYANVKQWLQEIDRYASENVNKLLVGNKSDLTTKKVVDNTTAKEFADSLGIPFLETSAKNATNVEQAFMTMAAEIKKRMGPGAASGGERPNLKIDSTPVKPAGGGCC
inactive: erlotinib -0.009 | [1] -0.005 | [2] 0.011 | [3] 0.019 | [4] -0.002 | [5] 0.005 | [6] -0.008 | [7] 0.014 | [8] 0.003 | IRAK-1-4 Inhibitor I 0.055

RCC1 isoform 2 (UniProt P18754)
inactive: erlotinib 0.016 | [1] 0.005 | [2] -0.033 | [3] 0 | [4] 0.017 | [5] 0.007 | [6] -0.024 | [7] -0.008 | [8] -0.043 | IRAK-1-4 Inhibitor I -0.022

S100A11 (UniProt P31949)
inactive: erlotinib 0.02 | [1] 0.034 | [2] 0.02 | [3] -0.008 | [4] -0.028 | [5] -0.009 | [6] -0.055 | [7] 0.071 | [8] 0.074 | IRAK-1-4 Inhibitor I -0.025

RFC3 (UniProt P40938)
inactive: erlotinib 0.05 | [1] 0.01 | [2] -0.034 | [3] 0.024 | [4] 0.005 | [5] 0.005 | [6] -0.027 | [7] -0.002 | [8] 0.049 | IRAK-1-4 Inhibitor I 0.028

SEMA4G isoform 2 (UniProt Q9NTN9)
Chain of UniProt Q9NTN9 (Q9NTN9 whole entry, looked up): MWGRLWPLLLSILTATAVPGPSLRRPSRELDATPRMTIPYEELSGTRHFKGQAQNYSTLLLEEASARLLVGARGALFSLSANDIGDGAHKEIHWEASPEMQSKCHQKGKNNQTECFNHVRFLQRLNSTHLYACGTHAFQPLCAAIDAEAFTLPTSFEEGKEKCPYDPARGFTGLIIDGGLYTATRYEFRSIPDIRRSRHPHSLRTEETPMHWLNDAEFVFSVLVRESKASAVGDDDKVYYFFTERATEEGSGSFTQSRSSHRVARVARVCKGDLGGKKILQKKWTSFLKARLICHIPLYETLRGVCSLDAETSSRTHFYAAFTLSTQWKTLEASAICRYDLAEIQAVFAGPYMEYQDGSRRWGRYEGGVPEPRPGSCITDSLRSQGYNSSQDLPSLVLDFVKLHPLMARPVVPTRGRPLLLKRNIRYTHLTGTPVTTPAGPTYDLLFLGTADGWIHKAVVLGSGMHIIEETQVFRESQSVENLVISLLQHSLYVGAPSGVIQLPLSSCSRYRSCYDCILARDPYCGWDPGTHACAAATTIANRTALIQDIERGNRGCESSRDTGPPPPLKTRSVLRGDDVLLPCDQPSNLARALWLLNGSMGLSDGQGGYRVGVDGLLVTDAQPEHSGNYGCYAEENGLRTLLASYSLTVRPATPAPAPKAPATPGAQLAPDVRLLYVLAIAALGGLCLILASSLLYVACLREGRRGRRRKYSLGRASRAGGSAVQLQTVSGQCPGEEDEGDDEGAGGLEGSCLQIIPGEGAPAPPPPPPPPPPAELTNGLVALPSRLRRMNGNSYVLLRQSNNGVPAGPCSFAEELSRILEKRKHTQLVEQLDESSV
inactive: erlotinib 0.005 | [1] -0.137 | [2] -0.063 | [3] 0.032 | [6] -0.011 | [7] 0.034 | [8] -0.112

RAD54L2 (UniProt Q9Y4B4)
inactive: erlotinib 0.186 | [1] -0.176 | [2] -0.103 | [3] -0.035 | [4] -0.135 | [6] 0.002 | [7] -0.046 | [8] 0.055

RAD54L (UniProt Q92698)
inactive: erlotinib -0.026 | [2] -0.005 | [4] -0.072 | [5] -0.071 | IRAK-1-4 Inhibitor I 0.02

RNPC3 (UniProt Q96LT9)
inactive: erlotinib 0.004 | [2] -0.059 | [5] 0.011 | IRAK-1-4 Inhibitor I 0.076

SERAC1 (UniProt Q96JX3)
inactive: erlotinib 0.004 | [2] -0.235 | [4] -0.014 | [7] 0.123 | [8] 0.056

RPS6KA3 (UniProt P51812)
Chain of UniProt P51812 (P51812 whole entry, looked up): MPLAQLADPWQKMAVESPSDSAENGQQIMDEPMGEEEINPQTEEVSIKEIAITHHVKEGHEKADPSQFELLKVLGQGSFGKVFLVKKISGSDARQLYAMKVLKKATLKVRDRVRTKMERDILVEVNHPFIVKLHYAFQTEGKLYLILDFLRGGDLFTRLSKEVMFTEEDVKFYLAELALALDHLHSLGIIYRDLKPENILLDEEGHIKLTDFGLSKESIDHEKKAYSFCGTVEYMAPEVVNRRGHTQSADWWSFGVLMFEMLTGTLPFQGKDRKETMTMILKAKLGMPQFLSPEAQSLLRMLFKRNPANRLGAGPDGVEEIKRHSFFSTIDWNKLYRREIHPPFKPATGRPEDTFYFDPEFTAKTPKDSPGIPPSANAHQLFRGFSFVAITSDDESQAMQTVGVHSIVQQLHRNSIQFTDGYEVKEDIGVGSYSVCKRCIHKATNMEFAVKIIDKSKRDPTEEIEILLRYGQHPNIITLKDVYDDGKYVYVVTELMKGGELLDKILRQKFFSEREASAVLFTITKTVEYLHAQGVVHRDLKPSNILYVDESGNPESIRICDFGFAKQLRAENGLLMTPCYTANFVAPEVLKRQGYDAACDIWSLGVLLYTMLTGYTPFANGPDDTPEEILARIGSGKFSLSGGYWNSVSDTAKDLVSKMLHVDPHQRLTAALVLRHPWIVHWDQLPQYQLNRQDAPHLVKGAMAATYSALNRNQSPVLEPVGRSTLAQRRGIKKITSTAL
inactive: erlotinib -0.04 | [1] -0.003 | [2] 0.182 | [4] 0.004 | [5] 0.026 | [6] 0.328 | [7] 0.082 | [8] -0.043 | IRAK-1-4 Inhibitor I -0.019

SEC16A isoform 2 (UniProt O15027)
inactive: [5] -0.07 | IRAK-1-4 Inhibitor I -0.053

RPS6KA5 (UniProt O75582)
inactive: erlotinib -0.036 | [1] -0.161 | [2] 0.2 | [3] 0.014 | [5] 0.023 | [6] 0.152 | [7] -0.02 | [8] -0.11 | IRAK-1-4 Inhibitor I 0.014

S100A6 (UniProt P06703)
inactive: erlotinib 0.045 | [1] 0.346 | [2] -0.025 | [3] 0 | [5] -0.196 | [6] 0.02 | [7] 0.352 | [8] 0.151 | IRAK-1-4 Inhibitor I -0.209

SAP30 (UniProt O75446)
inactive: [1] 0.06 | [3] 0.025 | [4] -0.037 | [6] 0.013 | [7] 0.011 | [8] 0.067

RUFY2 isoform 1 (UniProt Q8WXA3)
Chain of UniProt Q8WXA3 (Q8WXA3 whole entry, looked up): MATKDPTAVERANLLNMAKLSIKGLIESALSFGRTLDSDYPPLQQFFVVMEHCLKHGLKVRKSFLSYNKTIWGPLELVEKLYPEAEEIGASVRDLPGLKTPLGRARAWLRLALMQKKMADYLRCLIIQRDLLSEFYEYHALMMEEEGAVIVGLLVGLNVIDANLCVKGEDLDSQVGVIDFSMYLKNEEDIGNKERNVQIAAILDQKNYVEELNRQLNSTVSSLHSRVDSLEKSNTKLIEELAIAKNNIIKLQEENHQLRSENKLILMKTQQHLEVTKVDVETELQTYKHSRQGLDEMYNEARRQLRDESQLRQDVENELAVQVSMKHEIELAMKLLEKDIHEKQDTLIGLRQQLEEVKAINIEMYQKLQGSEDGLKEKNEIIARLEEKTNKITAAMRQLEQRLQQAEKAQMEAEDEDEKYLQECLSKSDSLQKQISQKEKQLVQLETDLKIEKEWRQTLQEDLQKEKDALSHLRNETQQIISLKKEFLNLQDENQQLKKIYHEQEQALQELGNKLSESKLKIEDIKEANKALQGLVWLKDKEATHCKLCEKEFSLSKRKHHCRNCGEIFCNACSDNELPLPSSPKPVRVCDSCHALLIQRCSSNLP
inactive: [1] -0.117 | [3] 0.02 | [4] 0.016 | [5] -0.099 | [6] 0 | [7] -0.01 | [8] 0.041 | IRAK-1-4 Inhibitor I 0.05

RMI2 (UniProt Q96E14)
inactive: erlotinib 0.051 | [1] -0.246 | [2] -0.121 | [3] 0.206 | [5] 0.002 | [6] -0.121 | [7] -0.044 | [8] 0.117 | IRAK-1-4 Inhibitor I 0.054

SELENOK (UniProt Q9Y6D0)
inactive: [1] -0.075 | [3] 0.02 | [4] 0.089 | [6] 0.044

RNF170 (UniProt Q96K19)
Chain of UniProt Q96K19 (Q96K19 whole entry, looked up): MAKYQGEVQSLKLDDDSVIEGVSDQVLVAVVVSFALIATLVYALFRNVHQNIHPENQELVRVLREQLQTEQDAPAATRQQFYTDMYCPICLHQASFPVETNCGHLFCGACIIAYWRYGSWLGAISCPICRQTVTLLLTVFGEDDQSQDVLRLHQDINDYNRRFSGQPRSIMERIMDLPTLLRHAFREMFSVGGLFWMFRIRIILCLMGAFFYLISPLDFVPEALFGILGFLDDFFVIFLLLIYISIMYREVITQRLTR
inactive: erlotinib 0.062 | [1] -0.018 | [2] -0.125 | [3] 0.136 | [4] 0.032 | [6] -0.577

RHBDD1 (UniProt Q8TEB9)
Chain of UniProt Q8TEB9 (Q8TEB9 whole entry, looked up): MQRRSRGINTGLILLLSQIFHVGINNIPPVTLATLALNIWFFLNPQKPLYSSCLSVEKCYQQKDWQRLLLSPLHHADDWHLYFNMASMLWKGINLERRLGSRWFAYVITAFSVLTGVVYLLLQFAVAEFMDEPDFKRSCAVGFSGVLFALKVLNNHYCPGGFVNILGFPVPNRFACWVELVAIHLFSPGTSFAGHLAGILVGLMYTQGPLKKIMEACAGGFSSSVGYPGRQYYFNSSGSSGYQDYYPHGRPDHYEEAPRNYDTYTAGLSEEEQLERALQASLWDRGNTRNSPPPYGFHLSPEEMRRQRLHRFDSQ
inactive: [1] -0.476 | [3] 0.19 | [4] 0.337 | [6] -0.056 | [7] -0.093 | [8] 0.159

RAB5IF isoform 5 (UniProt Q9BUV8)
inactive: erlotinib 0.193 | [1] 0.021 | [2] 0.082 | [3] 0.001 | [4] -0.052 | [6] -0.036 | [7] -0.065 | [8] 0.034

SCNM1 (UniProt Q9BWG6)
Chain of UniProt Q9BWG6 (Q9BWG6 whole entry, looked up): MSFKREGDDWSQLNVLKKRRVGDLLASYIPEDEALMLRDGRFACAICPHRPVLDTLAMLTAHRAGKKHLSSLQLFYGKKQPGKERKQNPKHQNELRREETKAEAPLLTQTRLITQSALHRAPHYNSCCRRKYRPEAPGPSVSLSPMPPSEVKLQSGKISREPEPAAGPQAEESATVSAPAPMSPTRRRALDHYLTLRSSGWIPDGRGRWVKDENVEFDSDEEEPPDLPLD
inactive: erlotinib 0.045 | [2] 0.044 | [5] -0.005 | [7] -0.054 | [8] -0.158 | IRAK-1-4 Inhibitor I -0.021

RNF17 (UniProt Q9BXT8)
inactive: erlotinib -0.055 | [2] 0.008 | [4] 0.553 | [5] 0.013 | [7] -0.025 | [8] 0.033 | IRAK-1-4 Inhibitor I 0.055

RYR1 (UniProt P21817)
inactive: erlotinib -0.077 | [2] -0.174 | [4] 0.012 | [5] -0.025 | [7] -0.029 | [8] -0.057 | IRAK-1-4 Inhibitor I -0.003

SEC16A isoform 3 (UniProt O15027)
inactive: [5] 0.41 | IRAK-1-4 Inhibitor I 0.123

RAD17 (UniProt O75943)
Chain of UniProt O75943 (O75943 whole entry, looked up): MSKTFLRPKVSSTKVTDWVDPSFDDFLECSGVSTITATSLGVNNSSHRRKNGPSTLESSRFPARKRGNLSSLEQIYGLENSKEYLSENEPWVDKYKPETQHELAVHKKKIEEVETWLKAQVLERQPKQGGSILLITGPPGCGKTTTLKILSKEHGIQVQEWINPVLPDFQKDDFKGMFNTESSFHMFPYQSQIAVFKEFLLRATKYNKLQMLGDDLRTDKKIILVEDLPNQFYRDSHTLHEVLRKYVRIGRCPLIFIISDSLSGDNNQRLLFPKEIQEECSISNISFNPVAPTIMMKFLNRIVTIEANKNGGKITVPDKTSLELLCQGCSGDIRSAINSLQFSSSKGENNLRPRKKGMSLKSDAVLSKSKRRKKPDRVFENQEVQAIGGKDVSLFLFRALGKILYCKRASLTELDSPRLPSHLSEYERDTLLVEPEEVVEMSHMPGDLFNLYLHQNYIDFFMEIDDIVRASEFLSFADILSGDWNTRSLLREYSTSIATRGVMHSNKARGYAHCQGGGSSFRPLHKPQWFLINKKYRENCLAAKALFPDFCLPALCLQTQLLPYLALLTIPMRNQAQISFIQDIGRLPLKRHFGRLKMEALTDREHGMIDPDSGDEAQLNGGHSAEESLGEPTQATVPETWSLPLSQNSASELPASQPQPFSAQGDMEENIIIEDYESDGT
inactive: [1] 0.005 | [3] -0.1 | [4] 0.014 | [5] -0.047 | [7] 0.031 | [8] 0.019 | IRAK-1-4 Inhibitor I 0.021
active: [6] -0.458

RLIM (UniProt Q9NVW2)
inactive: [4] -0.021

RAP1B (UniProt F5GZG1)
inactive: erlotinib -0.028 | [1] 0.332 | [2] 0.101 | [3] -0.048 | [4] -0.206 | [6] -0.08 | [7] -0.081 | [8] 0.04

RXRA (UniProt P19793)
inactive: erlotinib 0.102 | [2] 0.008 | [5] -0.025 | IRAK-1-4 Inhibitor I 0.113

QSER1, A0A3B3IRW6
inactive: erlotinib -0.056 | [1] 0.025 | [2] 0.054 | [3] -0.057 | [5] -0.006 | [6] 0.059 | [7] 0.002 | [8] -0.046 | IRAK-1-4 Inhibitor I -0.014

RNF2 (UniProt Q99496)
inactive: erlotinib 0.061 | [1] -0.088 | [2] -0.031 | [3] 0.036 | [5] 0.002 | [6] -0.01 | [7] 0.048 | [8] -0.037 | IRAK-1-4 Inhibitor I -0.039
